Data from the supplement of paper PMC10681739.
In all, about 2,700 sequences were measured (“arbitrary fluorescence units”: median about 4,100, highest 2% from about 54,000 on). Only a selection was taken, and the highest values are over-represented in it overall.

Biological target: T1, ETS1 (UniProt P14921)
T1 sequence: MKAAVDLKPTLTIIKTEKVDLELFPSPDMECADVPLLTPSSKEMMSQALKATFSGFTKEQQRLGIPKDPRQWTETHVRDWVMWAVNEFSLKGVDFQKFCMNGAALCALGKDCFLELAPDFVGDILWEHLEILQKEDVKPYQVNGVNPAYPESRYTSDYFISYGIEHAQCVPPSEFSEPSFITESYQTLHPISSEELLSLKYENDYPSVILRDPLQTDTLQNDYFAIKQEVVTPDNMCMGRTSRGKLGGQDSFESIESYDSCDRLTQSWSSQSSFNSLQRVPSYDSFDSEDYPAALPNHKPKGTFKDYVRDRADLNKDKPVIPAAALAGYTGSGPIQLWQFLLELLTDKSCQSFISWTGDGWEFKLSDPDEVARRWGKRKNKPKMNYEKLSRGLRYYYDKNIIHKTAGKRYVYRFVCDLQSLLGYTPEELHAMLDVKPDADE
Assay: ETS1 binding intensity (PBM fluorescence) (arbitrary fluorescence units); higher = stronger binding
Details: ETS1 concentration 10 nM
Procedure: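 gcPBM on wild-type 36-bp genomic probes with two neighbouring ETS1 sites (4-24 bp apart). Recombinant human ETS1 (10 nM) was detected with anti-ETS1 antibody fluorescence. Values are medians over 3 replicate spots. The probes sit in constant array flanks that are not printed.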

Row | Sequence | ETS1 binding intensity
1 | CTCTGTGACTTCCTGGAGACTCACTTCCTAGATGAG | 11300
2 | TCAACATCCTGCTTCTCAGGGCACCACAGGAAATGT | 36600
3 | GTTATGATAACGGAACTACAGTTCCTCCAGGATGGA | 195
4 | GAGAGGCAGGAAGAGAGCAGAGCCGGAAGCACAAGG | 2630
5 | AGCCCAAGCGCGGAAGAGGGCGGAAGGAGAACCCCT | 240
6 | GGCTGGGGCGGATGCCGGGGCTGTTCCGGGCCCTCC | 1230
7 | TCAATTTCTCATTTCCCTGGAGGAAGCCCATAAAGT | 217
8 | CGCCATACCTGGCTTCCGCTTCCGGTGGCTTCTCGT | 28200
9 | TCGGACCGGAAGGAGTTGTTGGCGCTTCCGGTGGCC | 15900
10 | CTCAACTTCCGGAGGCGGCAGACTTTTTCCGTCAAG | 36700
11 | TCCGCGTCCCCACATCCTCCGGATGCCCAGCGGTTG | 1980
12 | CTGGGGGTCCGGATGCTTTGCGTTTCCCAGCAGTTG | 1230
13 | TTCCGACCGGAAGTGAGAAGAGGAGGAAGTTGGCTG | 64200
14 | ACTGCCTTCCTGGCCTGGTGGTGAGAGGAAGTCGGG | 2260
15 | TGCGCCCCGTGCTTCCTGCCATCCTGTGCTCTCTGC | 9740
16 | GCAGGAGACGGAAGATGCATGGGTTTCCTGGCGCGC | 424
17 | ACGACGCAGCCACTTCCGATTCCGGTCGGAGCACCG | 8910
18 | AACCAACAACTTACTTCCTTCCGGGTTTGGTGCAGA | 5690
19 | GCGTTACTTCCGGCGCGCGGCGGGCGGAAGTCCGGG | 69700
20 | CCCAGCTAAAGGAAGTCTGGCACTTCCTCTCCTCAA | 2990
21 | GCCCGAGCCGCTTCCGGGTACTTCCGGCGGCCGCGG | 39600
22 | CGTCACTTCCGGCGCCGCGTGAGGCCTTCCGGTGCC | 73900
23 | TGTAGGAGCTTCCTTGCAGCCTCAGGATGCCGAATT | 517
24 | GGGCGGGACTTCCGGCAAGGCGCGGAAGCGGCGGTA | 46400
25 | CGCCGGAAGTGGTCGCGGGTCGTTCTGCTTCCTGCC | 18000

Row | Sequence | ETS1 binding intensity
26 | GCCTCACTTCCTGTGTTCAAGTGACAGGATGTGACA | 70700
27 | CGCCGCATCCGGTAGCGAGAGTTCAACTTCCTGACT | 56600
28 | ACATAAGACATGAGGATGTCTTCCTGACTTGCGTCC | 208
29 | TGAGCGCCGTGCCTTCCGGGTTCCGCCCTCCTGGGT | 1430
30 | CTGGGCCCTTCCTGCCAGGTTGCACTTCCTGATAGC | 8540
31 | TCTACTTCCGGTTTGCCTGTGAATTCTTTCCTGGGC | 153000
32 | CGTCCACTGGAGGCTTCCTTCCGGCGCCCGCGTGCC | 3590
33 | TGATTTCCGCTTTCTCCCCAGTGATTGCTTCCTTCA | 68300
34 | AGAAGCACACAAGGAAGTGTTTCCGGGACAGAGGGT | 9030
35 | CACGGTGATTTCCTGTAAACAACAGGAAATGTACAG | 22700
36 | TTCCACTTCCGGTCTTACCCGGCTACTTCCGCTGCT | 147000
37 | TGAGCTATTTGACTTCCGGTTTCCTGCCCCATTTAA | 63200
38 | CGGCGGAAGGAGCGGGCGGCGTGAGCGCTTCCGCCG | 811
39 | ACTTGACATTTCCTGCCTCCTGTTTCCTCATCACTC | 22500
40 | TGAAGGCTTCCGCCAAGGTGAGGGGCTTCCTCTGGG | 9460
41 | GCGCTTCGGGCCCTTCCGGCTTCCCGGGCCTCCCGG | 8330
42 | GCAGAAGGGAGGAAGAAGCAGGCGGAAGCAGCCGGT | 522
43 | GGGGCCGGAAGCTTTCGGATAACAACTTCCGCTCGG | 20100
44 | CCCACTTCCTGCCTCACCCTGAAGATCTTCCGGGCA | 56900
45 | CGTGAGCGGAAGCGGCGCCATTCGTCTTCCGAGCGC | 6670
46 | CACCCATTTTCACTTCCGCTTCCGGTTGTCACAGGC | 26500
47 | GTAATACTTCGGGGAAATGCAGGATGCAGCTGCTGC | 243
48 | TATTCAAAGCCCACTTCCTTCCTGTAGCATTCATTC | 6220
49 | GGGCCTAGGAAATGCCGCACTACAACTTCCGTCGGG | 992
50 | GCGCCACTTCCGGCAGCGAAGTCACTTCCGCGGAGG | 57600

Row | Sequence | ETS1 binding intensity
51 | GGGAGGCGGAAAGGGGCGGGACCACTTCCGGCCTAG | 22100
52 | CAAGCGATTCTTCCGCCTCAACTTCCTGAGTAGCTG | 5800
53 | GGCGGCGACGGAAGTGAAGTCACTTCCGGGCTGGGG | 21300
54 | AGTCTAGTTGCCAGGAAACAGGATGTGGGAGGGACA | 3800
55 | TTACACTACTTCCGCCGCCTCACTTCCGGTGACGCG | 34100
56 | ACCCGGAAGCGCTTCACCCAGCCTGAGCGGAAGAAC | 5640
57 | TTCCTCAGGGAAGTTCGGGTGAGAGGAAGTGCCTGC | 228
58 | TGAAACAGGAAGTCAGCTTCACAGCAGGAAGCAGAC | 16400
59 | TAGTCCTGAAACTTCCTCTGCTTCCTCCTCCTGCCC | 2700
60 | CCTACAATTCCTGTTTTGGAGACCGCTTCCGGCAGC | 3700
61 | GGTTGGTGATTGGCAGGATCCTGGTATCCGCTAACA | 278
62 | CTGATAGGGGAAGTGGGAGTTGACAGGATGGTTTAA | 424
63 | CAGCACGACTTCCTGGAGCGGGCCGGAAGTGACAAC | 21000
64 | ATCACCAGCCTTCCTGTGGGACCGGAAAGGCAGTAG | 2720
65 | CAACAGGAAATACATACCTGTCCTGAGAGGAAGCAC | 7320
66 | GCAACTTCCGCCCTGAGAAGGGTGGGGCTTCCGTCT | 63000
67 | GGAGCACTTCCGCTGGACGCACGCACTTCCGGCCCC | 50800
68 | GTCACTTCCGGCCCCGAGTTCGAGCCGCTTCCGGGT | 115000
69 | GTTTTCAGTTGCCTTCCGGTTTCCTGCTGTGATAAC | 15800
70 | CGGCGGCTGCCGGAAAGCCACTTCCGGCCTGCTCCA | 25400
71 | GGACCGGAAGTGCCTCCTGCGGAGGCAGGAAGTCCC | 58700
72 | CCCGGAGTTCCGCGCGGCGCCAGCCCTTCCGCCACG | 375
73 | GTTACTTCCTCTCCCCAGGTCTCTCGGTTTCCTCAT | 23600
74 | GATGACCTGCCATTTCCCCAGGAAAGCTGAGACCCC | 201
75 | CAACCGAAAACATCCCGTGCCGGAAGCGCGTCATCG | 4780

Row | Sequence | ETS1 binding intensity
76 | GGGTGCTTCCGGGGCAGCGCGCGCCACTTCCGACCT | 33500
77 | CCTGGCCGGAAACTGAGCCGTTCACTTCCGCCACCA | 14000
78 | CCCTCCCCTTCCTGCCTGCCCTTCTTCCGGGGCACC | 8020
79 | CGGACCGGAAGTTGGGGTGACGCAATTTCCGGCGCG | 54200
80 | AAAGCGCATTGCGGATGGCAATTCCGGTGCGTCATT | 732
81 | GGCTCACTTCCGGCCTCAGAGCCGCTTCCGGCGCGC | 71400
82 | CGCTGCTTCCGGGTCTCGGCAAGCACTTCCGGGGTG | 30400
83 | GACGGACACCCGTTTCCGCTTCCGGGTCACGCTTCT | 20900
84 | CTATGGTAGGAAACCCAGAAAACAGGAAGTGGCCTC | 3030
85 | TATCTCCTTCCTGTGTAGCATTGACTTTCCTGTCAG | 14100
86 | AGCAACTTCCGGTGCGCTTAGCGTTACTTCCGGCGC | 116000
87 | CGGGACAGGAAGTGTGGACAGGCTCCTTCCTGTTTG | 15000
88 | CCTCAGGATGGCATCAGCCTGTGACCACTTCCTGTG | 2200
89 | CCACTTCCGGCATGCGCAGGGACGCACCTTCCGGCT | 109000
90 | TGCCCTGCCTGCTTCCTCCCTTCCTTTCAACCCCAA | 2350
91 | TCCTCTTTCCGTTGTGAGCACCCTGCATCCTGGTGG | 3800
92 | CGAGGCGGTCGCGGAAGTAGAGGAAGCCTTCGCGGT | 686
93 | TTTTATTTCCGGTTCTGAGGACGCCGCGGAAGCGGG | 78400
94 | TCGGGCCCTGGCTTCCGTCACTTCCGCCCGTGCCTG | 14700
95 | TCCACTCTGCGGAAGCCACGTTCATCCTGCCCTGCC | 586
96 | GGAGGAGGCGGAGGAAACCCGGAAAAGGGGCCGCGC | 382
97 | AGGCAGGAAGTACCGCCTGATGCTCAGCTTCCGCTG | 9880
98 | GCTCCACCTTCCGGCCCATGGACACGGATGCCGAGG | 16100
99 | GACAGTTTCCTCTTTCACACTAGAATATCCTGTTGT | 10900
100 | CTGCTACAGGAAATCGCTTGTTATTTCCTGTAATGC | 10900

Row | Sequence | ETS1 binding intensity
101 | TCGGCCACTTCCGGCGCGCGGGGCGGAAAGCGGGCG | 75800
102 | TGCCACATCCTGTCTTTTTACCTCCTTTCCTGCTTA | 51200
103 | AACGTCCAGGAGGAAGTCAATTTCCTGGCCCTCAAT | 5100
104 | TGCTAAACTTCCCTGGGCCCCATCAGGAAATGTGAA | 185
105 | GCCCACATCCGGCCCCTCCTTGCCCCGGAACCTCCT | 70100
106 | TGCGGGGCGGAAGCCGGGGCGTGACTTCCGGCGCCG | 11600
107 | CCTCCCGGAAGCCGCTGGCCCGCGCCGGAAAAGGTG | 7300
108 | GCCGCCGCGTACTTCCGGCCGGAAGAAAGGGCGGGC | 65400
109 | AGCCTTTGTATTTCCTTTCAGAGGAAACCCCAATGC | 5570
110 | GGATCAGGAAGTCACGACATGGCGACCATCCTGGCT | 1720
111 | ACAGCTTCCGGTTTTGCAAGACAATGCTTCCTTCTC | 87800
112 | GCCGGCGAGCGGAAGAGGCTGCAGGAAGGCCGGCCC | 3170
113 | TGGGGTCTTCCGGTTGGACCCCTGCTTCCGCTGATT | 24400
114 | ATTTGAAGAGCCAGGAAGGAGGAAATGCAGAGTGCA | 287
115 | TCAGTGGGCGGAAGAGGTGGCCCCGGATGCTGCGGC | 1430
116 | GCCTTCAATTTCCGTAGGGAACCTTCCTCCCAGTGA | 6860
117 | AGTCACACAGGAAATGGAGCCAGGGGATGTGCTCAA | 14800
118 | CGCGCCGGGTGTTTCCGCTACTTCCCTGCGGCGGGG | 7930
119 | CCTGAGTTTCCTTGTCTGGAGCTGCAGGATATTTGT | 800
120 | TATGTATTTCCTTATTGCAAAGGGCGGAAACGTGTA | 3980
121 | ATCTGCAGGATGTAAGAAGAATAGAAGGAAGCTGGG | 1930
122 | TTCTTGGCCACATCCGTCTCCCGGAACTGCTCCTTC | 8980
123 | GAGGGTAACTTCCTGTTTCTGCCTTCCGGGTTTGAG | 47100
124 | GCCCCACTTCCCTCCCGCGGTCACACTTCCGGCGGC | 12500
125 | CCGGCACTTCCGGCAGGCCAGGGCACTTCCGGGACC | 58000
